Laboratory results: PubChem BioAssay AID1751 (National Center for Advancing Translational Sciences (NCATS), 2009)
Inconclusive results are not listed. Active and inactive are the calls of the source. Calls come from the whole dose curve; as a rule, active = well fitted activation curve with a large enough effect; inconclusive = small, poorly fitted or top-dose-only effect; inactive = no such curve, though single readings can be large or run the other way.

Each compound was assayed against Pyruvate kinase PKM (Homo sapiens) (UniProt P14618) (assay: Confirmation Concentration-Response Assay for Activators of Human Muscle isoform 2 Pyruvate Kinase). Settings: purified hPK-M2, Kinase-Glo ATP luminescence, 1 h; series mostly up to 57.5 µM.
Sequence of Pyruvate kinase PKM (Homo sapiens) (P14618 whole entry, looked up, canonical isoform): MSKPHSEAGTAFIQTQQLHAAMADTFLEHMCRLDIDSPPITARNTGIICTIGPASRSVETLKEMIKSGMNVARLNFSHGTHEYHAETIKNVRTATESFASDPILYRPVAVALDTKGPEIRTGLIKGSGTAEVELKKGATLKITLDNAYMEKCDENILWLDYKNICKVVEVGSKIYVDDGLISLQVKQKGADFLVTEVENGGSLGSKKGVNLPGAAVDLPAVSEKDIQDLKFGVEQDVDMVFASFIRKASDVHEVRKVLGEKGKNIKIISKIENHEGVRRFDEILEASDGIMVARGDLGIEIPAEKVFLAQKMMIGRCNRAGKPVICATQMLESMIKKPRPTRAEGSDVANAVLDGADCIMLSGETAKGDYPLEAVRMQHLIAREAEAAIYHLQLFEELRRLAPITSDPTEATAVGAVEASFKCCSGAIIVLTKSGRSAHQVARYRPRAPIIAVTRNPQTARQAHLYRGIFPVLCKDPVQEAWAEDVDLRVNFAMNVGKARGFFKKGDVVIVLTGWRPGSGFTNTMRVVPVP
Text: NIH Chemical Genomics Center [NCGC] Matthew G. Vander Heiden, M.D., Ph.D. [Harvard Medical School, 77 Avenue Louis Pasteur, Boston, MA 02115] MLPCN Grant: 1 R03 MH085679-01 NCGC Assay Overview: Human pyruvate kinase muscle 2 (hPK-M2) enzyme was supplied as a highly purified (>95% pure) preparation from Harvard Medical School and assayed for its ability to generate ATP from ADP using phosphoenolpyruvate (PEP) as a substrate. ATP generation was detected in a coupled reaction by luciferase-mediated luminescence, an ATP-dependent process. Pyruvate kinase substrates, PEP and ADP, were present in the assay at Km and approximately 10-fold below Km respectively. The enzyme was assayed at an intermediate level of activity to screen for both inhibitors and activators.
NCGC Assay Protocol Summary: Three uL of substrate mix (at r.t.) in assay buffer (50 mM Imidazole pH7.2, 50 mM KCl, 7 mM MgCl2, 0.01% Tween 20, 0.05% BSA) was dispensed into white solid bottom 1,536 well microtiter plates so that the final concentrations of substrates in the assay were 0.1 mM ADP and 0.5 mM PEP. 23 nL of compound were delivered by a pin tool and 1 uL of enzyme mix (final concentration of 0.1 nM) in assay buffer (4 degree Celsius) was added. Plates were incubated at room temperature for 1 hour. Two uL of detection mix (Kinase-Glo, Promega; at 4 degree Celsius protected from light) was added and luminescence read by a ViewLux (Perkin Elmer) at 1 second exposure/plate. Data were normalized to the uninhibited (column 3) and AC100 inhibition (no enzyme in column 2). To monitor activation, the first column contained a titration of the activator, NCGC00031955-03 (16-point 1:2 dilutions in duplicate starting at 57 uM) and the first 16 rows of column 4 contained 57 uM of NCGC00031955-03.

SMILES	Potency
CCOC(=O)CSc1nc2cc(OC)ccc2cc1C#N	inactive
Cc1sc2ncnc(OCC(=O)N3CCN(S(=O)(=O)c4ccc(Cl)cc4)CC3)c2c1C	inactive
Oc1ccc(-c2nnc(-c3ccc(O)cc3)nn2)cc1	inactive
Cc1ccc(Cn2ncc3c4sc(C)cc4n(C)c3c2=O)c(C)c1	56.6 nM (active)
Cc1cc2c(s1)c1cnn(Cc3cccc(Cn4ncc5c6sc(C)cc6n(C)c5c4=O)c3F)c(=O)c1n2C	16000 nM (active)
Cc1cc2c(s1)c1cnn(Cc3cccc(F)c3F)c(=O)c1n2C	113 nM (active)
COc1ccc(S(=O)(=O)N2CCN(S(=O)(=O)c3ccc(OC)cc3)CC2)cc1	142 nM (active)
Cc1cc2c(s1)c1cnn(Cc3ccccc3Cl)c(=O)c1n2C	113 nM (active)
Cn1c2ccsc2c2cnn(Cc3ccccc3F)c(=O)c21	318 nM (active)
Nc1cccc(-c2cn3cc(C(F)(F)F)cc(Cl)c3n2)c1	inactive
Cn1c2ccsc2c2ncn(Cc3ccccc3F)c(=O)c21	17900 nM (active)
N#Cc1cc(-c2ccccc2)cnc1Sc1ccccc1	inactive
Cc1cc2c(s1)c1cnn(Cc3ccccc3F)c(=O)c1n2C	40.1 nM (active)
O=S(=O)(c1ccc2c(c1)OCCO2)N1CCN(S(=O)(=O)c2ccc3c(c2)OCCO3)CC1	179 nM (active)
CC(C)c1cc2c(s1)c1cnn(Cc3ccccc3F)c(=O)c1n2C	101 nM (active)
C[C@H]1CN(S(=O)(=O)c2ccc3c(c2)OCCO3)CCN1S(=O)(=O)c1c(F)cccc1F	8970 nM (active)
Cn1c2cc([N+](=O)[O-])sc2c2cnn(Cc3ccccc3F)c(=O)c21	12.7 nM (active)
O=C1CN(S(=O)(=O)c2c(F)cccc2F)CCN1S(=O)(=O)c1ccc2c(c1)OCCO2	89.7 nM (active)
Cc1ccc(Cn2ncc3c4sc(C)cc4n(C)c3c2=O)cc1	225 nM (active)
O=S(=O)(c1ccc2c(c1)OCCCO2)N1CCN(S(=O)(=O)c2c(F)cccc2F)CC1	80 nM (active)

SMILES	Potency
Cc1cc2c(s1)c1c(C)nn(Cc3ccccc3F)c(=O)c1n2C	20100 nM (active)
Cn1c2cc(C=O)sc2c2cnn(Cc3ccccc3F)c(=O)c21	7.1 nM (active)
COc1ccc(S(=O)(=O)N2CCN(S(=O)(=O)c3ccc4c(c3)OCCO4)CC2)cc1	80 nM (active)
O=S(=O)(NCCNS(=O)(=O)c1c(F)cccc1F)c1ccc2c(c1)OCCO2	20100 nM (active)
Cc1cc2c(s1)c1cnn(Cc3ccc(F)c(F)c3F)c(=O)c1n2C	713 nM (active)
COc1ccc(Cn2ncc3c4sc(C)cc4n(C)c3c2=O)cc1	20.1 nM (active)
CC(=O)Nc1cc2c(s1)c1cnn(Cc3ccccc3F)c(=O)c1n2C	17900 nM (active)
Cn1ccc2cc(S(=O)(=O)N3CCN(S(=O)(=O)c4c(F)cccc4F)CC3)ccc21	318 nM (active)
Cc1cc2c(s1)c1cnn(Cc3ccc(C(F)(F)F)cc3)c(=O)c1n2C	318 nM (active)
O=S(=O)(c1ccc2c(c1)OCCO2)N1CCN(S(=O)(=O)c2cc(F)c(F)cc2F)CC1	71.3 nM (active)
COC(=O)c1cc2c(s1)c1cnn(Cc3ccccc3F)c(=O)c1n2C	39.1 nM (active)
Cc1cc2c(s1)c1cnn(Cc3c(F)cccc3Cl)c(=O)c1n2C	40.1 nM (active)
O=C(c1ccc2c(c1)OCCO2)N1CCN(S(=O)(=O)c2c(F)cccc2F)CC1	inactive
CN1CCOc2ccc(S(=O)(=O)N3CCN(S(=O)(=O)c4c(F)cccc4F)CC3)cc21	2010 nM (active)
C[C@H]1CN(S(=O)(=O)c2c(F)cccc2F)CCN1S(=O)(=O)c1ccc2c(c1)OCCO2	3570 nM (active)
S=C1NC(c2ccccc2)N2C(=S)NC(c3ccccc3)N12 (stereo not given)	inactive
COc1cc2c(s1)c1cnn(Cc3ccccc3F)c(=O)c1n2C	40.1 nM (active)
CCCc1noc(-c2ccc(-c3ccccc3)cc2)n1	inactive
Cc1ccc(NS(=O)(=O)c2ccc3c(c2)CCC(=O)N3)cc1C	163 nM (active)
Cc1cc2c(s1)c1cnn(Cc3ccc(F)cc3)c(=O)c1n2C	25.3 nM (active)
